# Hits are enriched below; roughly 0.81% of the tested compounds scored in any of these assays.
# TRHR enhancer-1: allosteric enhancers of human TRH receptor. P34981. actives 0.66% (n = 360,000). TRHR cells, fluo-8 calcium fluorescence, EC20 TRH enhancement. AID 493056. enhancement, % at 2 µM; in the data active = enhancement above about 30%; also: 0% is about no effect
#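 Enhancer read-out: after compound pinning and an initial kinetic agonist-mode read, an EC20 of TRH (10 nM final) was injected and fluo-8 calcium signal (Ex 480/Em 530) followed at 1 s/cycle for 100 cycles in TRHR-expressing cells.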
# TRPML1 agonist: activates the human TRPML1 channel; actives 0.12% (n = 410,000); TRPML1-expressing cells, Ca2+ dye fluorescence, FDSS; activation, % (test concentration not listed); Q9GZU1; in the data active = activation above about 50%; inconclusive = mostly about 30% to 49%; also: 0% is about no effect
# Target sequence (Q9GZU1 whole entry, looked up): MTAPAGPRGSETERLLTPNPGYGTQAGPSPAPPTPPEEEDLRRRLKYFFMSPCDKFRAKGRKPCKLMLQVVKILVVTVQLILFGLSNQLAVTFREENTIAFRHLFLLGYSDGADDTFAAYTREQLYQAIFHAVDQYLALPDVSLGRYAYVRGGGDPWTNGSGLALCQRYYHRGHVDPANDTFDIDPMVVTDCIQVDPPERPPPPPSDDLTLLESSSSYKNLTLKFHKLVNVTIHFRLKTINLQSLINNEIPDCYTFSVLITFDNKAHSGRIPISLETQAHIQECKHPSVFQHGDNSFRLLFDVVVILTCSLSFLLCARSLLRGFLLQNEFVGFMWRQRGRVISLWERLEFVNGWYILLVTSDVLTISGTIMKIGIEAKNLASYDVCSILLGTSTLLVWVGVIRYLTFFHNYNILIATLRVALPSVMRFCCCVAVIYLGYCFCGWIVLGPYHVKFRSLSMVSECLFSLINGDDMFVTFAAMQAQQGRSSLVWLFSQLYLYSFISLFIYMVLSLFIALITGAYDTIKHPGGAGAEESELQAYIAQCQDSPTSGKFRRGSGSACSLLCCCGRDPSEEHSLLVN
#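 Calcium fluorescence on an FDSS kinetic reader gave the read-out. Tet-induced TRPML1-DL cells were plated overnight, dye-loaded (Ca8 with quencher, 45-90 min, room temperature, dark), then read 110 s after compound addition, and again 110 s after 4uM final 54-4 (EC80).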
# TRHR agonist-1: activates the human TRH receptor; P34981; TRHR cells, calcium flux fluo-8, FDSS agonist mode; activation, % at 2 µM; actives 0.18% (n = 360,000); AID 493084; in the data active = activation above about 30%; also: 0% is about no effect
#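 Agonist-mode FDSS calcium read (Ex 480/Em 530, 1 s cycles) in 1536-well TRHR cells with fluo-8 dye, after 10-cycle baseline and 23 nL compound addition; TRH at EC20 (10 nM final) added afterwards for the enhancer phase.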
# TRPML1 inh: inhibitors of human TRPML1 channel. Q9GZU1. TRPML1-inducible cells, Ca2+ dye fluorescence, FDSS; stronger effect = lower value; inhibition of EC80 agonist-evoked calcium signal. AID 624415. activity change, negative = inhibition, % (no concentration beside the values). actives 0.02% (n = 390,000); in the data active = activity change below about -50%; inconclusive = between about -30% and that limit;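 also: stimulus is agonist 54-4 at its EC80 concentration; % is scaled to controls: 0 for no effect and ±100 for the full control effect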
#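 TRPML1-DL cells, Tet-induced overnight (~16 h, 37 °C) at 1,500 cells/well, were loaded with Ca8 no-wash dye plus quencher for 45-90 min at room temperature. Compounds were pinned during FDSS kinetic reading; agonist 54-4 at EC80 (4 uM final) then added.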
# TRHR enhancer-2: human TRH receptor allosteric enhancement confirmation | shares compounds with TRHR enhancer-1 | TRH receptor cell assay, enhancer confirmation qHTS | activity change, negative = inhibition, % at 46.1 µM | 970 tested, under 10 active | AID 493076;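 also: compound effect scored on response to added TRH at EC20 of 10 nM; 0% is about no effect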
# TRHR agonist-2: confirmation of human TRH receptor agonists. shares compounds with TRHR enhancer-1. TRHR-expressing cells, agonist activation read-out. Potency, µM (doses to about 46.1 µM), for inactives: top-dose activation, actives largely listed as activators. actives 8% (n = 970). AID 493078; also: potency is read from the fitted curve at half-maximal effect; 0% is about no effect; nearly all actives have a fitted effect of over 75% in size
# The depositor's hits bear a star; ? = inconclusive; nt = no result given. Unless noted, calls follow the shape of the dose curve; as a rule, active = well fitted curve in the direction sought with a large enough effect; inconclusive = small, poorly fitted or top-dose-only effect, or another doubt; inactive = no such curve, though single readings can be large; an effect the other way counts as inactive or inconclusive.
SMILES,TRHR enhancer-1,TRPML1 agonist,TRHR agonist-1,TRPML1 inh,TRHR enhancer-2,TRHR agonist-2
CCN(CC)c1ccc(/C=N/c2sc3c(c2C#N)C2CCN3CC2)c(O)c1,-14,?,52*,-5,nt,nt
Nc1c(C(=O)Nc2ccc(OC(F)(F)F)cc2)sc2nc3c(cc12)N1CCC3CC1,-9,-1,-1,-16,nt,nt
CCNc1cc(N2CCN(C)CC2)ccc1[N+](=O)[O-],-13,0,0,0,nt,nt
O=S(=O)(c1ccccc1)N1CCN2CCCC2C1 (stereo unspecified),57*,1,1,0,0,0%
COc1ccc(OC)c(NP(=O)(Oc2ccc(Cl)cc2)Oc2ccc(Cl)cc2)c1,9,0,0,-2,nt,nt
C[C@H]1O[C@@H](O[C@H]2[C@@H](O)C[C@@H](O[C@H]3[C@@H](O)C[C@H](O[C@H]4CC[C@@]5(C)[C@H](CC[C@@H]6[C@@H]5CC[C@]5(C)[C@@H](C7=CC(=O)OC7)CC[C@]65O)C4)O[C@@H]3C)O[C@@H]2C)C[C@H](O)[C@@H]1O,nt,0,nt,nt,nt,nt
O=C1NC(=O)N(c2ccc3c(c2)OCO3)C(=O)/C1=C/c1ccc(N2CCCC2)o1,-7,5,13,5,nt,nt
ClCCN(CCCl)c1ccc(C=Nc2ccncc2)cc1,nt,4,nt,nt,nt,nt
C[C@]12CC[C@H](O)C[C@H]1CCC1C2CC[C@]2(C)[C@@H](c3ccc(=O)oc3)C[C@H]3O[C@]132 (stereo partly specified),nt,1,nt,nt,nt,nt
COc1ccc(CCn2c(O)c(C=Nc3ccc(F)cc3)c(=O)[nH]c2=O)cc1OC,38*,1,0,-7,nt,nt
C[C@@H]1O[C@@H](O[C@@H]2C=C3CC[C@@H]4[C@@H](CC[C@]5(C)[C@H](c6ccc(=O)oc6)CC[C@@]45O)[C@@]3(C)CC2)[C@H](O)[C@H](O)[C@H]1O,nt,0,nt,nt,nt,nt
COc1cc2c(cc1OC)CN(c1ccc([N+](=O)[O-])c(C(F)(F)F)c1)CC2,37*,1,0,-4,nt,nt
COc1ccc(-n2c(-c3ccccc3Br)nc3ccccc3c2=O)cc1,48*,2,0,25,-7,2%
COc1ccccc1CCNCc1ccc(OC)c(OC)c1OC,39*,0,0,8,nt,nt
CN1CC=C2C(C#N)=C(N)C(C#N)(C#N)C(c3ccncc3)C2C1 (stereo unspecified),9,4,27,29,-4,?
CN1CCN(c2ccc(S(=O)(=O)C(F)(F)F)cc2[N+](=O)[O-])CC1,43*,1,1,32,-4,8%
CCOc1ccc(N2C(=O)NC(=O)/C(=C\c3ccc(N4CCCCC4)o3)C2=O)cc1,6,6,31*,-16,-4,23µM*
Cn1c(O)c(/C=C/C=Nc2ccccc2)c(=O)n(C)c1=O,3,2,13,25,nt,nt
O=C(CN1CCCC1)c1ccccc1,nt,0,nt,nt,nt,nt
Cc1ccc(N2C(=O)CC(=O)NC2=O)c(C)c1,109*,1,1,20,0,-1%
CCCCn1c(O)c(/C=C/C=Nc2ccccc2)c(=O)[nH]c1=O,24,6,41*,-2,5,16µM*
CCCCn1c(O)c(C(C)=NCCc2c[nH]c3ccccc23)c(=O)[nH]c1=O,11,1,0,-12,nt,nt
C=C(CC1CC(O)[C@]2(C)OC3CC4OC5C[C@]6(C)O[C@]7(C)CCC8OC9C[C@]%10(C)OC%11C(C)=CC(=O)OC%11CC%10OC9C[C@@H](C)C8OC7CC6O[C@]5(C)C/C=C\C4OC3CC2O1)C(=O)O (stereo partly specified),50*,1,-1,6,?,0%
C=CCn1c(O)c(C=Nc2ccc(OC)cc2C)c(=O)[nH]c1=O,1,1,29,10,-2,0%
CCN(CC)C(=O)c1ccc(NC(=O)CCn2nc(-c3ccc(Cl)cc3)c3ccccc3c2=O)cc1,-3,1,-1,0,nt,nt
SMILES,TRHR enhancer-1,TRPML1 agonist,TRHR agonist-1,TRPML1 inh,TRHR enhancer-2,TRHR agonist-2
COc1ccc(-n2c(-c3ccccc3F)nc3ccccc3c2=O)cc1,nt,-1,nt,0,nt,nt
CC1(C)OC(c2ccccc2)=C/C(=C/C=C2C(=O)NC(=O)NC2=O)O1,15,16,30,-14,-6,?
CCNC(=O)[C@H]1O[C@@H](n2cnc3c(N)ncnc32)[C@H](O)[C@@H]1O,45*,-1,1,-1,?,-1%
COc1ccc(NC(=O)CN2C(=O)CN=C(c3ccccc3)c3ccccc32)c(OC)c1,-3,1,0,-4,nt,nt
C[C@H]1C(=O)O[C@@H]2CCN3CC=C(COC(=O)[C@](C)(O)[C@]1(C)O)[C@H]23,43*,0,1,-19,0,-1%
Nc1ncnc2c1ncn2[C@@H]1O[C@H](COP(=O)(O)CP(=O)(O)O)[C@@H](O)[C@H]1O,nt,0,nt,9,nt,nt
O=C(Cn1cc(C(=O)c2ccccc2)c2ccccc21)NCc1ccco1,56*,1,-2,9,-9,1%
CCOC(=O)CCCc1cc[c]([Sb](=[O])([OH])[OH])cc1,nt,-1,nt,nt,nt,nt
CCC(C(=O)N1CCC2(CC1)OCCO2)c1ccccc1 (stereo unspecified),3,0,2,32,nt,nt
ClCCN(CCCl)c1ccc(C=Nc2ccc(/C=C/c3ccncc3)cc2)cc1,nt,3,nt,nt,nt,nt
CCCCCCCCCOc1ccc2[nH]cc(CCN)c2c1,6,nt,1,nt,nt,nt
Cc1nc2ccccc2c(=O)n1-c1cccc(C(F)(F)F)c1,1,0,-1,-13,nt,nt
Cc1ccc(/C=C2/C(=O)NC(=O)N(Cc3ccc(F)cc3)C2=O)o1,-4,nt,1,nt,nt,nt
CC(C)N1CCN(Cc2c[nH]c3ccccc23)CC1CCO (stereo unspecified),58*,0,1,-5,-1,5%
Cc1cc(OC(=O)N(C)C)nc2c1c(C)nn2C,40*,0,0,-7,nt,nt
CC(C)N1CCN(Cc2cccc3c2OCO3)CC1CCO (stereo unspecified),13,1,1,-2,nt,nt
O=[N+]([O-])c1cc(C(F)(F)F)c(Cl)c([N+](=O)[O-])c1Nc1ncc(C(F)(F)F)cc1Cl,nt,29,nt,nt,nt,nt
Cc1ccc(-n2c(O)c(C=NC3CCCCC3N)c(=O)[nH]c2=O)cc1C (stereo unspecified),-6,-1,1,1,nt,nt
COc1ccc(N=Cc2c(O)n(-c3ccc(C)cc3)c(=O)[nH]c2=O)cc1,51*,0,0,-18,?,2%
CC(=O)Nc1ccc(OC(=O)N2CCN(/[N+]([O-])=N/Oc3ccc([N+](=O)[O-])cc3[N+](=O)[O-])CC2)cc1,nt,4,nt,-3,nt,nt
COc1cc([C@@H]2c3cc4c(cc3[C@@H](O)C3COC(=O)C32)OCO4)cc(OC)c1O (stereo partly specified),nt,-1,nt,nt,nt,nt
CCOC(=O)c1ccc(NC(=O)c2c(O)[nH]c(=O)[nH]c2=O)cc1,13,0,73*,-2,nt,nt

# Source: PubChem
